Source: PubChem
HepG2 tox – kills HepG2 cells in TGF-b inhibitor counter-screen; HepG2 CAGA-GFP viability, ATP luminescence, 18 h; Potency, µM (top dose mostly 46.1 µM), without a hit: at the highest dose activity change, negative = cytotoxicity, usual class: cytotoxic; 410,000 compounds, 0.76% hits
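CellTiter-Glo luminescence gave cytotoxicity after 18 hours at 37 degrees C. The cells were HepG2 CAGA-GFP in 1% FBS DMEM, stimulated with 500 pg/mL TGF-beta after compound addition. %Activity was normalised to no-cell wells (complete cell-killing) and DMSO (no toxicity), and curves were fitted and classified.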
ATXN2 expr inh – ATXN2 expression inhibition. HEK-293 ATXN2-luciferase reporter, luminescence, 24 h. Potency, µM (series often up to 57 µM), inactives show at the highest dose activity change, negative = inhibition, actives largely listed as inhibitors. 360,000 compounds, 0.72% hits. AID 1745845; further: on the % scale 0 is the no-effect control and ±100 the full control effect; nearly all actives have a fitted effect of over 55% in size
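qHTS (up to 57 uM final) was run with 24 h compound exposure of reporter cells at 37 °C. Each well was multiplexed: SteadyGlo luminescence measured ATXN2-luciferase expression after a fluorogenic Gly-Phe-AFC viability readout (25 uM final).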
KB-3-1 tox – kills parental KB-3-1 adenocarcinoma cells; KB-3-1 viability, CellTiter-Glo ATP luminescence, 72 h; Potency, µM (series often up to 46.1 µM), hits mostly cytotoxic; 400,000 compounds, 1.4% hits; further: on the % scale 0 is the no-effect control and ±100 the full control effect; nearly all actives have a fitted effect of over 60% in size
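Screening of KB-3-1 cells (DMEM, 10% FBS, phenol-red free) ran from lowest to highest compound concentration; after 72 h at 37 °C viability was read luminescently and curves fitted.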
ATXN viability – reduces viability in counter-screen for ATXN expression inhibitors. S2 cells (HEK-293 line with an ATXN2-luciferase reporter) viability, CellTiter-Fluor protease fluorescence, 24 h. Potency, µM (titrated, usually from 56.7 µM), actives largely listed as cytotoxic. 400,000 compounds, 0.49% hits. AID 651635; further: nearly all actives have a fitted effect of over 40% in size
KB-V1 MDR tox – kills drug-selected multidrug resistant KB-V1 cells. KB-V1 MDR cells viability, CellTiter-Glo, 72 h. Potency, µM (titrated, usually from 46.1 µM), usual class: cytotoxic. 400,000 compounds, 3.4% hits; further: on the % scale 0 is the no-effect control and ±100 the full control effect; nearly all actives have a fitted effect of over 60% in size
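Cells of the MDR subline KB-V1 are plated, dosed with compound at multiple concentrations, and incubated 72 h at 37 degrees C; CellTiter-Glo is then added and luminescence read after 10 min.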
TGFb inhibitor – TGF-b pathway inhibition | HepG2 CAGA-GFP TGF-b/SMAD3 reporter, GFP fluorescence, 18 h; TGF-beta stimulated, 500 pg/mL final | Potency, µM (top dose mostly 46.1 µM), for the others: at the highest dose activity, negative = inhibition, hits mostly inhibitors | 410,000 compounds, 1.2% hits | AID 588855; further: on the % scale 0 is the no-effect control and ±100 the full control effect; nearly all actives have a fitted effect of over 65% in size
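GFP signal (ex488/em500-530) from TGF-beta-stimulated HEPG2 CAGA-GFP cells, 500 pg/mL final, 18 h at 37 degrees C in DMEM plus 1% FBS, normalized to unstimulated and DMSO-stimulated controls.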
Active calls of the source: *; i = inactive; ? = inconclusive; . = no result given; ! = not confirmed by another sample. In the library only some 5.9% were active in any assay of this set; here they are far more common. The call rests on the fitted dose curve; in most records, active means well fitted curve in the direction sought with a large enough effect; inconclusive means small, poorly fitted or top-dose-only effect, or another doubt; inactive means no such curve, though single readings can be large; an effect the other way counts as inactive or inconclusive. Potency means the concentration at half of the fitted maximal effect.

SMILES	HepG2 tox	ATXN2 expr inh	KB-3-1 tox	ATXN viability	KB-V1 MDR tox	TGFb inhibitor
Cc1sc2nc(CN3CCCC3)nc(N3CCN(S(=O)(=O)c4cccs4)CC3)c2c1C	-30.9%	-20.7%	?	?	18.4µM*	0.5%
O=C(c1ccc2c(c1)N(Cc1ccc(F)cc1)CCS2)N1CCN(c2ccccc2)CC1	-51.3%	0.0%	i	?	?	?
O=c1c(NCc2cccs2)nccn1-c1ccc(F)cc1	5.6%	.	.	.	.	-4.2%
CCCc1cc(=O)oc2c3c(cc(OCC(=O)N[C@@H](C)C(=O)O)c12)OC(C)(C)CC3	-19.1%	-16.3%	i	i	i	-0.9%
CC[N+](CC)(CC)c1ccc(/C=C/c2ccc3ccccc3n2)cc1	10µM*	.	1.84µM*	.	i	6.31µM*
O=C(NCCCN1CCOCC1)c1cc2c([nH]c3ccccc32)c(-c2cccc(Br)c2)n1	-55.3%	?	?	?	?	?
COc1ccc(/C=N/N2C(=N)SCC2=O)cc1	12.4%	15.6%	7.31µM*	i	2.59µM*	8.6%
CCn1c2ccccc2c2cc(/C=N/O)ccc21	-27.9%	.	i	i	11.6µM*	?
COc1cccc(C(=O)Nc2ccc3c(c2)CCCN3C(=O)c2cccs2)c1OC	-34.2%	?	9.2µM*!	?	?	2.2%
CC(C)(Oc1ccc(Br)cc1)C(=O)N1CCc2ccccc21	-9.5%	-8.5%	i	i	20.6µM*	0.1%
COc1cc(-c2noc(C)n2)cc(OC)c1OC	2.4%	10.5%	i	i	i	2.1%
O=C(c1cccc(S(=O)(=O)NCc2ccccc2)c1)N1CCN(c2ccccc2)CC1	-22.1%	-20.5%	?	i	i	?
CCOC(=O)c1cn(-c2ccccc2)nc1-c1ccncc1	-20.8%	0.7%	?	i	18.4µM*	-8.2%
COc1ccc(NCc2nnc3n2CCCCC3)c(OC)c1	-15.1%	9.0%	i	i	i	0.1%
CCC(=O)c1ccc2c(c1)N(CCCN(C)C)c1ccccc1S2	15.8µM*	?	i	?	i	?
Cc1ccc(-c2cc3c(nn2)-c2ccccc2C3=O)cc1	-38.9%	3.55µM*	i	i	?	?
COc1ccc(N2CCC(CNC(=S)Nc3cc(C)ccc3C)C2)cc1 (stereo not given)	2.3%	.	i	i	18.4µM*	?
Cc1ccc(-n2cc(C(=O)Oc3ccc(F)cc3)c3ccccc3c2=O)cc1	-16.3%	.	i	.	i	-18.1%
O=C1C=CC(=O)N1CCNc1ncc(C(F)(F)F)cc1Cl	11.2µM*	25.1µM*	?	.	?	12.6µM*
COc1ccc(-c2nnc(SC(C)C(=O)Nc3nccs3)n2-c2ccccc2)cc1OC (stereo not given)	4.0%	5.3%	i	?	14.6µM*	8.6%
CCOc1ccccc1NC(=O)c1c(NCc2sccc2C)sc2c1CCCCC2	-34.6%	?	i	?	i	?
C/C=C1\COC(C(=O)NCc2ccncc2)(C(F)(F)F)C=C1C=C1CCCCC1 (stereo not given)	-26.6%	-14.5%	i	i	?	10µM*
C#CCN(C[C@@H]1[C@@H](OC(=O)Nc2cccs2)[C@@H](OC(=O)Nc2cccs2)Cn2c(=O)ccc(=O)n21)S(=O)(=O)c1ccc(C)cc1	5.01µM*	3.55µM*	?	3.55µM*	i	5.62µM*
O=C(/C=C/c1ccc([N+](=O)[O-])cc1)Nc1ncc([N+](=O)[O-])s1	-26.5%	.	?	?	8.2µM*	12.6µM*
CCc1c(C(=O)Nc2ccncc2)csc1C	2.5%	1.9%	i	i	16.4µM*	-14.4%
SMILES	HepG2 tox	ATXN2 expr inh	KB-3-1 tox	ATXN viability	KB-V1 MDR tox	TGFb inhibitor
CCC(=O)N1CCN(c2c(Cl)cccc2[N+](=O)[O-])CC1	14.0%	2.8%	?	i	?	0.0%
COc1ccc(N2CCN(C(=O)CS(=O)(=O)c3cccc4nsnc34)CC2)cc1	-8.6%	4.3%	i	i	?	6.7%
COC(=O)c1ccc2c(=O)n(CCCCCC(=O)NCCc3ccccc3)c(=O)[nH]c2c1	-23.9%	.	i	.	i	0.0%
C/C(=N\NC(=O)c1ccc(Cl)cc1)c1ccccn1	-24.0%	?	?	?	?	2µM*
Cc1ccc(C(=O)c2c3ccc([N+](=O)[O-])cc3[n+]([O-])n2CCCC(N)=O)cc1	-21.5%	?	?	?	i	?
CCN1C(=C2C(=O)c3ccccc3C2=O)C=Cc2ccccc21	-10.8%	21.4%	?	?	1.84µM*	-6.0%
O=C(/C=C/Nc1ccc(Oc2ccccc2Cl)cc1)c1ccco1	-28.5%	23.5%	20.6µM*	i	?	-23.0%
CCc1ccccc1NC(=O)Cn1nnc(-c2nc(-c3ccc(C)cc3)no2)c1N	-4.3%	.	.	.	.	.
CCOCCCNC(=O)Cn1nc(C)n2c(cc3cc(C)ccc32)c1=O	3.9%	.	.	.	.	-18.2%
COc1ccc(OC)c(N2C(=O)CC(Cc3ccc(Cl)cc3)C2=O)c1 (stereo not given)	-14.7%	-7.7%	i	i	i	-3.4%
C=CC(=O)N1C/C(=C/c2ccc(F)cc2)C(=O)/C(=C\c2ccc(F)cc2)C1	20µM*	5.62µM*	?	7.08µM*	i	?
Cc1cccc(CSc2nc3c(c(-c4cccs4)c2C#N)CN(C)CC3)c1	6.9%	-3.0%	i	i	i	-6.4%
CC(C(=O)NCc1ccccc1F)n1ccc2cc(S(=O)(=O)N3CCCC3)ccc21 (stereo not given)	-20.5%	-17.6%	i	?	i	0.8%
CNC(=O)c1ccc(N2C(=S)N(c3cnc(C#N)c(C(F)(F)F)c3)C(=O)C23CCC3)cc1F	.	13.7µM*	.	.	.	.
CC1=C(CC(=O)c2ccccc2)C(=O)c2ccccc2C1=O	6.31µM*	6.0%	?	i	10.3µM*	6.31µM*
O=C(CSc1nc2ccc([N+](=O)[O-])cc2[nH]1)NC1CCCCC1	-27.9%	-30.1%	?	i	i	-26.5%
CCCSc1ncc(Cl)c(C(=O)Nc2c(C(=O)Nc3ccc(C)cc3)oc3ccccc23)n1	-0.8%	.	.	.	.	.
